Test results reported in PubChem BioAssay AID1259415 (National Center for Advancing Translational Sciences (NCATS), 2018).
Among all 410,000 compounds or so, about 18,000 (4.4%) were called active. Roughly 7% stayed inconclusive and do not appear here. No stated cut-off is given here; in the data, active means activity change below about -60%; inconclusive means no clear call, values can overlap the other calls; inactive means above about -39%. The full list was thinned out, with actives kept by preference.

assay: qHTS Assay for inhibitors of the human cytomegalovirus (HCMV); settings: HFF cells, HCMV-luciferase reporter, 72 h; at 57.5 µM; stronger effect = lower value
Summary of the method: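 HFF cells seeded 16 h at 37C, treated with compounds, infected with luciferase-reporter HCMV at MOI 1 PFU/cell; luciferase read at 72 h post infection, normalized to buffer-only and Salinomycin controls.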
On the % scale 0 is the no-effect control and ±100 the full control effect.

SMILES | activity change, negative = inhibition
COc1ccccc1CNC(=O)CS(=O)(=O)c1cccc2nsnc12 | 22.9% (inactive)
CC(C)c1nccn1S(=O)(=O)c1cc([N+](=O)[O-])ccc1Cl | -7.9% (inactive)
CC[C@H](C)[C@H]1CNC(=O)C(=O)N1CC1CCN(CCc2ccc(OC)c(OC)c2)CC1 | 15.6% (inactive)
COc1cccc(CNS(=O)(=O)c2ccc3c(c2)N(C(C)=O)CCS3)c1 | -73.4% (active)
CCN(CC)CCNC(=O)CN1N=C(c2ccc(OC)cc2)CCC1=O | 29.3% (inactive)
COc1ccc(-n2nc3c(c2NC(=O)c2ccc(N4C(=O)CCC4=O)cc2)CSC3)cc1 | 0% (inactive)
CCC1CCCCN1CCCNC(=O)c1cc2c(Cl)nc3ccccc3c2s1 (stereo not given) | -99.5% (active)
O=C(C1CCN(S(=O)(=O)c2cnc[nH]2)CC1)N1CCN(Cc2ccc3c(c2)OCO3)CC1 | 9.71% (inactive)
NC(=O)c1sc2nc3c(c(-c4ccccc4)c2c1N)CCC3 | -93.9% (active)
CCCC(=O)n1nc(NCc2ccc(OC)cc2)nc1NCc1ccc(OC)cc1 | -26.6% (inactive)
Cc1ccc(OCCC(=O)Nc2ccc(S(=O)(=O)Nc3nccs3)cc2)cc1 | -11.9% (inactive)
COCCNC(=O)c1ccc2c(c1)N(Cc1cccc(Cl)c1)C(=O)c1ccccc1S2(=O)=O | 5.49% (inactive)
Cn1c(C(=O)Nc2cccc(C(F)(F)F)c2)cc2c(=O)n3ccccc3nc21 | 63.8% (inactive)
O=c1nc(N2CCOCC2)nc2n1CCO2 | -26.3% (inactive)
NS(=O)(=O)c1ccc(NC(=O)COc2ccc(S(=O)(=O)NC3CCCCC3)cc2)cc1 | 15.5% (inactive)
Cc1ccc2sc(N(Cc3cccnc3)C(=O)C3COc4ccccc4O3)nc2c1C (stereo not given) | 0% (inactive)
Cc1ccc(S(=O)(=O)n2nc(C)c(S(=O)(=O)N3CCCCCC3)c2C)cc1 | 1.89% (inactive)
CC(Nc1ccccc1)c1cccnc1 (stereo not given) | 4.97% (inactive)
Cn1c(CN2CCOCC2)nc2cc(NC(=O)c3ccc(Cl)cc3)ccc21 | -84.5% (active)
O=S(=O)(Nc1ncnc2sccc12)c1cccc(F)c1 | 30.2% (inactive)
COc1ccccc1Cc1nc2ccccc2nc1SCC(=O)N1CCCc2ccccc21 | 8.07% (inactive)
COCCCNC(=O)[C@H]1N2C(=O)c3ccccc3C2SC1(C)C (stereo not given in full) | 36.2% (inactive)
CCCOc1cccc(C(=O)Nc2cccc(NC(=O)c3ccc(C(C)(C)C)cc3)c2)c1 | 50.3% (inactive)
Cc1ccc(NS(=O)(=O)c2ccc(C)c(NC(=O)COc3ccc4ccccc4c3)c2)c(C)c1 | -81.5% (active)
COc1ccc(-c2c3c(=O)n(C)c(=O)n(C)c3c3c(C)nc4ccccc4n23)cc1 | 6.41% (inactive)
COCCn1c(SCC(=O)c2cc(C)ccc2C)nc2cc(C(=O)NC3CCCC3)ccc2c1=O | -4.52% (inactive)
COc1ccccc1N(CC(=O)Nc1c(C)n(C)n(-c2ccccc2)c1=O)S(=O)(=O)c1ccccc1 | -32% (inactive)
CCCNC(=O)C1CCC(Cn2c(=O)c3sccc3n(Cc3ccccc3F)c2=O)CC1 (stereo not given) | 1.25% (inactive)

SMILES | activity change, negative = inhibition
Cc1ccccc1CS(=O)(=O)CC1Nc2ccc(C(=O)NCc3ccc(Cl)cc3)cc2NC1=O (stereo not given) | 2.23% (inactive)
O=C(Nc1ccc(N2CCN(C(=O)c3ccccc3)CC2)c(Cl)c1)c1cccnc1 | -70.9% (active)
CCOc1ccc(NC(=O)c2cc(S(=O)(=O)N3CCCC3)c[nH]2)cc1 | -31.5% (inactive)
O=C(NCCS(=O)(=O)N1CCN(c2ccc(F)cc2)CC1)c1ccccc1Br | 20.8% (inactive)
COCCN(CCOC)S(=O)(=O)c1ccc(C(=O)Nc2nc3c(s2)CCc2ccccc2-3)cc1 | -63.9% (active)
COc1ccc(Cl)cc1NC(=O)CSc1nc2ccccc2c2nc(-c3ccccc3)nn12 | 11.6% (inactive)
CCCCc1nnc(NC(=O)CSc2nc(N)cc(=O)[nH]2)s1 | -10.9% (inactive)
Cc1ccccc1CSc1nc(-c2ccccc2)nc2c1Cc1c(CO)cnc(C)c1O2 | 8.94% (inactive)
CCOC(=O)c1c(NC(=O)CCl)sc(C(=O)N(CC)CC)c1C | -99% (active)
CCC(=O)Nc1cccc(C(=O)OCc2cc(=O)n3nc(CC)sc3n2)c1 | -14.2% (inactive)
CCOCCCNC(=O)c1c(NC(=O)Cc2coc3c(C)c(C)ccc23)sc2c1CCC2 | -19.7% (inactive)
COC(=O)c1ccc2nc(-c3ccc(OC)c(OC)c3)c(Cc3ccccc3)n2c1 | 33.9% (inactive)
O=C1NC(c2cc3c(cc2Cl)OCO3)Oc2ccccc21 (stereo not given) | 17.7% (inactive)
COc1cccc(NC(=O)C2C(c3ccccc3)C2(Cl)Cl)c1 (stereo not given) | -32.5% (inactive)
CCc1ccc(Sc2cc(C(=O)NCCCOC(C)C)c3ccccc3n2)cc1 | -34.7% (inactive)
Cc1ccc(-n2cnc3cc(C(=O)NCCC4=CCCCC4)ccc32)cc1Cl | -19.6% (inactive)
C/C(CC(C)C)=N\Oc1nc(C)cc(C)n1 | -62.7% (active)
COc1cccc2c1cc1c(=O)n(CC(=O)N3CCN(c4ccccc4)CC3)nc(C)n12 | 3.76% (inactive)
CCc1ccc(CNC(=O)c2cc3c(=O)n(CC)c4ccccc4c3s2)cc1 | -16.1% (inactive)
Cc1ccc(C)c(N2CCN(C(c3ccccc3)c3nnc(-c4ccccc4)o3)CC2)c1 (stereo not given) | 20.2% (inactive)
CCOc1ncccc1C(=O)Nc1ccc(S(=O)(=O)Nc2nc(C)cc(C)n2)cc1 | 4.63% (inactive)
CCc1ccc(NC(=O)Cn2c(=O)n(CCC(=O)NCc3ccc4c(c3)OCO4)c(=O)c3ccccc32)cc1 | 7.9% (inactive)
CCCNC(=S)N1CCC(NC(=O)C23CC4CC(CC(C4)C2)C3)CC1 | 20% (inactive)
CCc1ccc(-c2nc(SCC(=O)NC3CCCC3)n[nH]2)cc1 | -90.7% (active)
Cc1ccc(NC(=O)c2ccc(CN3CC(=O)N4CCCCC4C3=O)cc2)c(Cl)c1 (stereo not given) | 48% (inactive)
O=C(CC1N=C2c3ccccc3N=C(SCc3ccc(F)cc3)N2C1=O)NCc1cccs1 (stereo not given) | 30.3% (inactive)
Cc1cc2c(cc1C)C(c1cccc(OC(C)C)c1)CC(=O)N2 (stereo not given) | -38.7% (inactive)
